GALR2 antag: antagonists of human galanin receptor 2 (GALR2) | O43603 | GALR2-expressing cells, antagonist mode | AID 828 | inhibition, % at 4 µM | 140,000 tested, 0.39% active; in the data active means inhibition above about 27%;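 further: cells stimulated with galanin 1-16 at roughly its EC80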
hDAT+cocaine: human DAT dopamine uptake with cocaine, either direction; AID 449768; 110,000 tested, 1.3% active; LLC-PK1 hDAT cells, [14C]-dopamine uptake with cocaine IC80; actives deviate in either direction; B-score at 10 µM;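 active means Z score or B-score, a plate-position-corrected score, falls beyond the plate's 99.7% confidence bounds, in either direction; inactive means both scores lie inside the 99.7% bounds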
S1P2 blocker: antagonists of human S1P2 receptor; O95136; AID 736; cell-based S1P2 antagonist assay, inhibition at 5 uM; inhibition, % at 5 µM; 97,000 tested, 0.21% active; in the data active means inhibition above about 45%;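 further: CRE beta-lactamase reporter cells expressing human S1P2 stimulated with S1P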
Target sequence (O95136 whole entry, looked up): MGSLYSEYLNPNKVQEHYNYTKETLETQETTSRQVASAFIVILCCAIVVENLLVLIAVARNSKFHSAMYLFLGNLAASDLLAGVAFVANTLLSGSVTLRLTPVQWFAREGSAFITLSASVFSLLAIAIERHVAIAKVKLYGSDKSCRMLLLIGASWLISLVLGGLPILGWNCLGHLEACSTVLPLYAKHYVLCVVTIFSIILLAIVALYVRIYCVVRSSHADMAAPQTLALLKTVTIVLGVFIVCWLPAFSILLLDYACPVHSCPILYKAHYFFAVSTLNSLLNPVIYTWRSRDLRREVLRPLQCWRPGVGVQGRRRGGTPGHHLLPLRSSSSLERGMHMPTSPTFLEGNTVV
GALR2 ag: GALR2 (human) receptor agonism | 140,000 tested, 0.48% active | activation, % (concentration not given with the values) | GALR2-expressing cells, agonist activation read-out; in the data active means activation above about 5%, passing the limit was not always enough
S1P2 agonist: S1P2 (human) receptor agonism; O95136; S1P2-expressing cell line, agonist reporter read-out; activation, % at 4.5 µM; 97,000 tested, 0.46% active; in the data active means activation above about 16%
Numbers stand for hits; n = inactive; x = no result shown; ! = not confirmed by another sample. Rows were chosen to be rich in hits. Some 2.1% of all compounds tested hit in one or more screens of this group.

SMILES	GALR2 antag	hDAT+cocaine	S1P2 blocker	GALR2 ag	S1P2 agonist
CCCc1[nH]nc2c1C(c1ccc(OC)c(Cn3nnc4ccccc43)c1)C(C#N)=C(N)O2 (configuration not stated)	n	3.63	n	n	n
Fc1ccc([C@@H]2CCNC[C@H]2COc2ccc3c(c2)OCO3)cc1	x	-3.7!	x	x	x
CCCN1CCC(=O)N([C@H](CSc2ccc(OC)cc2)Cc2ccccc2)CC1	x	2.5	x	x	x
COCCn1c(-c2ccccc2)cnc1SCC(=O)Nc1cccc2ccccc12	n	x	x	n	x
O=c1cc(-c2cccc3ccccc23)[nH][nH]1	n	2.4	n	n	n
CCOC(=O)C1CCCN(C(=O)c2ccc(C)cc2O)C1 (configuration not stated)	n	n	n	n	n
O=C(Nc1ccc(OC(=O)c2ccco2)cc1)c1ccco1	n	n	n	n	n
CCn1c(SCC(=O)N/N=C/c2ccc(OC)c(OC)c2)nc2ccccc21	n	4.19	n	n	n
COc1ccc(OC(=O)c2cc(S(=O)(=O)N3CCCC3)ccc2Cl)cc1	n	-2.3	n	n	n
Cc1ccccc1NC(=S)NC(NC(=O)COc1ccccc1)C(Cl)(Cl)Cl (configuration not stated)	n	n	n	n	n
COc1ccc(C2CC(c3ccccc3)Nc3nc(N)nn32)cc1 (configuration not stated)	n	2.5	n	n	n
CCOC(=O)c1cc(CC)sc1NC(=O)c1cc(OC)c(OC)c(OC)c1	n	n	n	n	16
CCn1c(C)cc(/C=C2/NC(=O)N(CC(=O)Nc3cccc(C)c3)C2=O)c1C	n	x	x	8.0	x
COc1ccc(CCNC(=O)COc2ccc(S(=O)(=O)N3CCOCC3)cc2)cc1	n	2.4	n	n	n
CCC(C)Nc1nc(-c2cccc(OC)c2O)nc2ccccc12 (configuration not stated)	n	3.7	n	n	n
N#CCSc1nc(-c2ccccc2)c2cc(Cl)ccc2n1	n	x	x	n	x
CCSc1nnc2n(-c3ccc(OC)cc3)c(=O)c3c4c(sc3n12)CCCC4	n	-8	n	n	n
O=C(Cn1c(NCCO)nc2ccccc21)NCCc1ccc(F)cc1	n	n	n	n	n
COc1cccc(C2SCC(=O)N2c2ccc(Br)cc2)c1OC (configuration not stated)	n	x	x	n	x
CCn1c(COc2ccc(C)cc2)nnc1SCc1ccc(C#N)cc1	n	3	n	n	n
Cc1cc(N2C(=O)C3CC=CC(C)C3C2=O)no1 (configuration not stated)	n	-9.36	n	n	n
O=C(O)c1ccc2c(c1)C(=O)N(c1ccc(Cl)cn1)C2=O	n	n	n	n	n
O=C(Nc1cccc(F)c1)N1CCN(C/C=C/c2ccccc2)CC1	n	2.2	n	n	n
CC1(C)CC(=O)C=C(c2cccs2)C1	x	n	x	x	x
N#CCN1CCN(CC(=O)Nc2cccc3ccccc23)CC1	n	n	n	n	760
SMILES	GALR2 antag	hDAT+cocaine	S1P2 blocker	GALR2 ag	S1P2 agonist
Cc1ccccc1Cn1cc(NC(=O)CSc2nc3c(c(C(F)(F)F)n2)CCc2ccccc2-3)cn1	n	n	n	n	n
CC1=NNC(=O)C(CC(=O)Nc2ccc(Cl)c(Cl)c2)C1 (configuration not stated)	n	x	x	n	x
O=C(CSC1=NCCS1)Nc1ccnc2ccccc12	35	n	x	n	x
COc1ccc(-n2c(=O)c3c4c(sc3n3c(C)nnc23)CC(C)CC4)cc1 (configuration not stated)	n	x	n	n	n
CCN1CC(CCN2CCOCC2)C(c2ccccc2)(c2ccccc2)C1=O (configuration not stated)	x	n	x	x	x
CCOC(=O)N1CCN(C(=O)C(NC(=O)C2CCC(C)CC2)C(C)C)CC1 (configuration not stated)	n	n	n	n	n
Cn1nc(C(=O)N2CCc3ccccc3C2)c2ccccc2c1=O	n	0.781	n	n	n
O=C(CSc1nnc(-c2ccccc2)c(-c2ccccc2)n1)N1CCOCC1	n	n	n	n	n
N#CCSc1nnc(-c2ccccc2)c(-c2ccccc2)n1	n	n	n	n	16.4
COc1ccccc1CCNCc1ccc(OC)c(OCc2ccccc2)c1	n	n	48	n	n
